Our source for the binding signal values is PMC12136788.

Changes are numbered by the printed parent chain. Whole data set: some 5,800 sequences, median “enrichment r” near 0.68, cut for the highest 2% near 11. For the sample, the highest values were picked, then their nearest neighbours and some sequences at random.

Sequences and labels used below:
T1: UNK ZnF1-6 (called full-length) (human, UniProt Q9C0B0 30-357)
T1 sequence: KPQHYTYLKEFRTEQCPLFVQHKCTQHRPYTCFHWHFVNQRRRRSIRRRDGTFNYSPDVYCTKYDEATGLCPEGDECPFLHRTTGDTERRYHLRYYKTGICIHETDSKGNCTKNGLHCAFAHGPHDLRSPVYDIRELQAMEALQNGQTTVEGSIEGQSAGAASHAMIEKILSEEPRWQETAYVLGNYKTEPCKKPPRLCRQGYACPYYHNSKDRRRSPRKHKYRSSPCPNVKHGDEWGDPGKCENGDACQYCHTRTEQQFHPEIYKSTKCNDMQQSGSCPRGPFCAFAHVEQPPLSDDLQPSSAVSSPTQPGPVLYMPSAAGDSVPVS

B1: chr16:70160055:70160156:+|3pUTR|ENSG00000090857|msi1|total|mutant (ssRNA)
RNA: GGGAGUUCUACAGUCCGACGAUCUUGUGCUCACCACGAAGGAUGGUCUCUGCCUUCUCUUGUCGGUGUAUGCCAUCUGAACCCCGGAACACAAAGUAUAUUGGCCUCAAACGGAGACCCAGGGUUGCCAGUUUUCCGUGGGCCCAACAGAGGAUUGAGCAUCA
B2: chr12:68660398:68660499:+|3pUTR|ENSG00000127314|msi1|FALSE|unique (ssRNA)
RNA: GGGAGUUCUACAGUCCGACGAUCUUGAGGUGGCCAAAUGUAAACUAAAAGCCUUAAUUAAAGUGGUGCAAUUUUGUAUAACUUAGCAUCAGUAGUUCAAUAAAUUUGGAUUGCCAUGCAAGGGCUUGCAUUAUAAUUACUUGCCAACAGAGGAUUGAGCAUCA
B3: chr4:186588032:186588133:-|3pUTR|ENSG00000083857|msi1|FALSE|unique (ssRNA)
RNA: GGGAGUUCUACAGUCCGACGAUCUUUUUUUACUAUAACCAGGGUUUCAUUCUGUCUUUUUCCACUGAAGUGUGACAUUUUGUUAGUACAUUUCAGUGUAGUCAUUCAUUUCUAGCUGUACAUAGGAUGAAGGAGAGAUCAGAUCAACAGAGGAUUGAGCAUCA
B4: chr1:225496770:225496921:-|3pUTR|ENSG00000154380|msi1|FALSE|unique (ssRNA)
RNA: GGGAGUUCUACAGUCCGACGAUCUUUUUUAAUUGCAGACAGUAAUGCAUGUCACACUAAUAUGUAGUGGCCUUUUCAAGGCCUAGUCCCAGGGAAAACAUUUUGUAGAGUAUAGGGGAGUGGGAGGAAGGGGAGGAAUAAUUUCAACAGAGGAUUGAGCAUCA
B5: chr13:45969211:45969312:-|CDS|ENSG00000123200|unk|FALSE|unique (ssRNA)
RNA: GGGAGUUCUACAGUCCGACGAUCGUCCCUGACCGUACAGAGGUGACAGAAGCAGAGCAUACUGCCACCGCCACGACUCCUGGUAGUACCCCUUCUCCUCUAUCUUCUCUUCUUCCUCCUCCACCGCCUGUGGCUACUGCCACUCAACAGAGGAUUGAGCAUCA
B6: ENSG00000107863:be:win_5851|CDS_3pUTR|ENSG00000107863|bound_else_gene|NA|bound_elsewhere_windowed (ssRNA)
RNA: GGGAGUUCUACAGUCCGACGAUCAAAGCAGAGUUUCAUCCCUGUCUUUAAACUGGGGGUAUGUCCACUCUAGCAAGUAAAAAAACUACUGUUACACGUUCCAGUAACUCUGUCAAUAUUUUCUUGUAUCAGAAUUGUUAUUAUCAACAGAGGAUUGAGCAUCA
B7: ENSG00000198589:be:win_7901|CDS|ENSG00000198589|bound_else_gene|NA|bound_elsewhere_windowed (ssRNA)
RNA: GGGAGUUCUACAGUCCGACGAUCCUCGUUCUGAGUCAUAUAUUGGGGGAAAUUGCUACAUUCUCUCAGGGUCACGUGAUGCAACUCUUUUGCUGUGGUAUUGGAAUGGAAAAUGCAGUGGGAUUGGAGAUAACCCAGGCAGUGCAACAGAGGAUUGAGCAUCA
B8: chr13:106491723:106491923:-|3pUTR|ENSG00000125266|msi1|total|mutant (ssRNA)
RNA: GGGAGUUCUACAGUCCGACGAUCCAGACUCAGCUGCUAUACUUAUCACAUUUUAUUAAACACAGGGAAAGCAUUCCGGAGAACCGCAGAGAGCCAAAUCUGACCUAAAAGUUGAAAAGCCAAAGGUCAAACAGGCUGUAAUUCCAACAGAGGAUUGAGCAUCA
B9: chr1:178849534:178851128:-|three_prime_utr|ENSG00000116194|control|control|control (ssRNA)
RNA: GGGAGUUCUACAGUCCGACGAUCCUACACAGAAAGUUUUUAAAAUGAAUUUUACCGUAACUAUAAAAGGGAACCUAUAAAUGUAGUUUCAUCUGUCGUCAAUUACUGCAGAAAAUUAUGUGUAUCCACAACCUAGUUAUUUUACAACAGAGGAUUGAGCAUCA
B10: chr1:9729969:9730061:-|3pUTR|ENSG00000171603|msi1_unk|FALSE|overlapping (ssRNA)
RNA: GGGAGUUCUACAGUCCGACGAUCGUUUUUAUUUUUUCCAAACUAGUGCAUGUAUAAAUAAUGGCAGGAUGGGGGGUACUGUGUAGAUGAUUAACUGACUUUUUAAUAUUUUGUAAAUAAAUCGGAUUCCUUGUGUCCUUUGUGCAACAGAGGAUUGAGCAUCA
B11: chr1:93361585:93361687:+|3pUTR|ENSG00000117505|unk|total|mutant (ssRNA)
RNA: GGGAGUUCUACAGUCCGACGAUCUUUAACUUGCCGUUACCGUUUACUUAUUGUUUUCCGAAUUACUUUUACAUUUUCCCAACCCGAUGGCCCCGAGUCCAACAUUACCUUUUGAGAUGACAUUAUUGUCUCCAUAAUUGAGUGCAACAGAGGAUUGAGCAUCA
B12: chr15:52550141:52550321:-|3pUTR|ENSG00000128989|msi1|FALSE|unique (ssRNA)
RNA: GGGAGUUCUACAGUCCGACGAUCAGAUGUCACUUUAGUAAAAUACCAAUUUAGUUUUACUUGUGGCUUAUCUAGUUAGAACUUAGCAGACUUUACUGGGACAAGUUUACUGCUCUUGUAGGAGCUCCUCUCACAAGUAGUUGUCAACAGAGGAUUGAGCAUCA
B13: chr1:93361585:93361687:+|3pUTR|ENSG00000117505|unk|FALSE|unique (ssRNA)
RNA: B11 RNA with C33U, C34A, C39U, C40A, C57U, C58A, C83U, C84A, C92U, C93A
B14: chr1:162523450:162523604:+|3pUTR|ENSG00000152332|msi1|FALSE|unique (ssRNA)
RNA: GGGAGUUCUACAGUCCGACGAUCAGACUAAGUUGUGCCAGAUGUAAAUCAACCCCUCUUUUAGUUUACUUUAGACUUUGUAUUAGCUCAUCUUUUUUGUAGUAAAUCUAUAGUUUUAAGGUUUCUCAAGAUGUGGCUCUACCUCAACAGAGGAUUGAGCAUCA
B15: chr1:9729969:9730061:-|3pUTR|ENSG00000171603|msi1_unk|total|mutant (ssRNA)
RNA: B10 RNA with U43C, A44C, U83C, A84C
B16: chr11:119045269:119045370:-|3pUTR|ENSG00000149428|msi1|FALSE|unique (ssRNA)
RNA: GGGAGUUCUACAGUCCGACGAUCUGUGGUUAAAAAUGGAAACUGUUCUCCUCCCCAGCCCCACUCCCUGUUCCCUACCCAUAUAGGCCCUAAAUUUGGGAAAAAUCACUAUUAAUUUCUGAAUCCUUUGCCUGUGGGUAGGAACAACAGAGGAUUGAGCAUCA
B17: chr2:5695263:5695412:+|3pUTR|ENSG00000176887|msi1_unk|FALSE|overlapping (ssRNA)
RNA: GGGAGUUCUACAGUCCGACGAUCUGGUGAUAUAGACCUCAGAGCUGUUAUCUUAGUUUAAAGAUUGUAUAUGUACUGUACUAUAGUAGGACUUUAUGUAUCUCAUACGCUGUGAUGUGGAUGGGGCCCCAGAUGGAAGGUUUGCAACAGAGGAUUGAGCAUCA
B18: chr10:17315694:17315795:-|3pUTR|ENSG00000148488|unk|FALSE|unique (ssRNA)
RNA: GGGAGUUCUACAGUCCGACGAUCCUUCUUCCUCCCUGUCCAUCCCACCCUCGUCCCCAGAAAAUUCCUAAUCUGUUUUUCUAUAGACAUUUACAUUUUUACACUAUAGACUGUUUACAUUUUUUAGAAUUUUAUAUAAAUGGACAACAGAGGAUUGAGCAUCA
B19: chr10:16593140:16593241:-|3pUTR|ENSG00000148484|unk|FALSE|unique (ssRNA)
RNA: GGGAGUUCUACAGUCCGACGAUCUUAUUUUUCUUUUCACUCUCUUUCUAAUGCUUCCCACCUUACCUUUUAGAUUCUUUUGCUAGGUGGGAGAUUGUUAUAAGGUCUUUAAACCAUUUCCAUUUGUUUCUUUAACAUUACCAACAACAGAGGAUUGAGCAUCA
B20: chr14:53039561:53039662:-|3pUTR|ENSG00000100523|unk|total|mutant (ssRNA)
RNA: GGGAGUUCUACAGUCCGACGAUCUCAAACUAUAUUUUUGUUACAGCAAACUACAUUCCAUUUGCCUUUAAAUGCUUGCAUUUCCGUUAUUGUACUGGCUACCUGUUUUUGUCUGCCCAGCAUCCUGUUUCCCCUCCUUUUGGACAACAGAGGAUUGAGCAUCA
B21: chr3:89481969:89482070:+|3pUTR|ENSG00000044524|msi1|FALSE|unique (ssRNA)
RNA: GGGAGUUCUACAGUCCGACGAUCAUAUGUGUUUACUUUAAACUUGUCUUUUCAAAAUAUUACUCAGUUUAUGUUGUACAAUGUAGAUGGCCUCUUACUAAUGUAAAAUGAUUUGUAGUGGAAACAUUUAUAUUUUUAUAAUAACAACAGAGGAUUGAGCAUCA
B22: chr1:180885316:180885399:+|3pUTR|ENSG00000143324|msi1_unk|FALSE|overlapping (ssRNA)
RNA: GGGAGUUCUACAGUCCGACGAUCUUGGCAGCCAUUUCUCCCAGCAGUUUUAAAGGAUGAACAUUGGAUUUCAUGCCAUCCCAUAGAAAACCUGUUUUAAAAUUUUAGGGAUCUUUACUUGGUCAUACAUGAAAAGUACACUGCCAACAGAGGAUUGAGCAUCA

The assay addresses T1, UNK ZnF1-6 (called full-length). The experiment in a line: nsRBNS (natural sequence RNA bind-n-seq); RBNS binding buffer (assumed for nsRBNS): 25 mM Tris pH 7.5, 150 mM KCl, 3 mM MgCl2, 0.01% Triton X-100, 500 ug/ml BSA, 20 U/ml SUPERase-In, 4 C; UNK is unkempt and MSI1 is Musashi-1; names of the RNAs are library labels; protein concentration not given here; high values mean tight binding.
In the case of B1, the binding signal came out at 0.469 enrichment R.

With B2, the binding signal came out at 0.685 enrichment R.

B3 had a binding signal of 1.31 enrichment R.

Turning to B4, the binding signal turned out to be 7.59 enrichment R.

Turning to B5, the binding signal came to 1.84 enrichment R.

Molecule B6 registered a binding signal of 0.426 enrichment R.

As for B7, the binding signal came to 0.728 enrichment R.

In the case of B8, the binding signal came out at 1.05 enrichment R.

Molecule B9 gave a binding signal of 2.6 enrichment R.

Consider B10, for which the binding signal came out at 22 enrichment R.

B11 had a binding signal of 4.48 enrichment R.

Molecule B12 registered a binding signal of 2.25 enrichment R.

The molecule B13 had a binding signal of 152 enrichment R.

As for B14, the binding signal turned out to be 58.2 enrichment R.

Turning to B15, the binding signal is 1.54 enrichment R.

B16 yielded a binding signal of 0.528 enrichment R.

Molecule B17 displayed a binding signal of 1.36 enrichment R.

B18 registered a binding signal of 25.2 enrichment R.

Molecule B19 came in with a binding signal of 4.14 enrichment R.

As for B20, the binding signal is 0.468 enrichment R.

B21: the binding signal was 1.68 enrichment R.

Regarding B22, the binding signal was determined as 1.91 enrichment R.
